# In PubChem BioAssay (NCATS):
# Where “and” joins values, the source holds several entries; their conditions need not be identical. Equal entries are not always repeated. Inconclusive results are not listed. Calls of active or inactive are those of the source. Calls follow the shape of the dose curve; as a rule, active = well fitted curve in the direction sought with a large enough effect; inconclusive = small, poorly fitted or top-dose-only effect, or another doubt; inactive = no such curve, though single readings can be large; an effect the other way counts as inactive or inconclusive.
# How the values were obtained:
# [1] = Quantitative High-Throughput drug screen in 47 multiple myeloma cell lines against the NCATS MIPE library collection: Karpas25_ECACC cell viability assay (AID 1918968; also: nearly all actives have a fitted effect of over 35% in size); conditions: Karpas25 myeloma viability, CellTiter-Glo ATP, 48 h; series mostly up to 45.8 µM
# Outline: (§1)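 Approved and investigational drugs from MIPE 4.0 were added by pin tool to 500 cells per well. After 48 hours at 37C, ATP-based CellTiter-Glo luminescence indicated remaining viability.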
# [2] = Quantitative High-Throughput drug screen in 47 multiple myeloma cell lines against the NCATS MIPE library collection: KMS27_JCRB cell viability assay (AID 1918970); conditions: KMS27 myeloma cells, CellTiter-Glo ATP viability, 48 h; series mostly up to 45.8 µM; also: nearly all actives have a fitted effect of over 30% in size
# Outline: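 KMS27_JCRB myeloma cells, 500 per well, exposed 48 h at 37 C, 5% CO2 to MIPE 4.0 compounds. Viability from ATP by CellTiter-Glo luminescence, normalized to DMSO (100%) and medium-only (0%) wells.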
# [3] = Quantitative High-Throughput drug screen in 47 multiple myeloma cell lines against the NCATS MIPE library collection: KMS12PE_JCRB cell viability assay (AID 1918972); conditions: KMS12PE myeloma viability, CellTiter-Glo ATP, 48 h; series mostly up to 45.8 µM; also: nearly all actives have a fitted effect of over 30% in size
# Outline: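 CellTiter-Glo ATP luminescence gave viability after 48 h compound treatment at 37C of 500 multiple myeloma cells per well. Normalisation used DMSO-only wells as 100% and media-only wells as 0% viability; primary qHTS of approved and investigational drugs.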
# [4] = Quantitative High-Throughput drug screen in 47 multiple myeloma cell lines against the NCATS MIPE library collection: KMS20_JCRB cell viability assay (AID 1918973); conditions: CellTiter-Glo ATP, 48 h; series mostly up to 45.8 µM; also: nearly all actives have a fitted effect of over 45% in size
# Outline: as §1
# [5] = Quantitative High-Throughput drug screen in 47 multiple myeloma cell lines against the NCATS MIPE library collection: KMS26_JCRB cell viability assay (AID 1918975); conditions: KMS26 myeloma cells viability, CellTiter-Glo ATP, 48 h; series mostly up to 45.8 µM; also: nearly all actives have a fitted effect of over 45% in size
# Outline: (§2)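 Steps: seed 500 cells per well; pin-transfer MIPE 4.0 library; incubate 48 h at 37C, 5% CO2, humidified; add CellTiter-Glo, 5 min room temperature; read luminescence.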
# [6] = Quantitative High-Throughput drug screen in 47 multiple myeloma cell lines against the NCATS MIPE library collection: MOLP8_DSMZ cell viability assay (AID 1918977); conditions: MOLP8 myeloma viability, CellTiter-Glo ATP luminescence, 48 h; series mostly up to 45.8 µM; also: nearly all actives have a fitted effect of over 45% in size
# Outline: (§3)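 ATP-based CellTiter-Glo luminescence after 48 h drug exposure (37 °C, 5% CO2) of 500 myeloma cells per well. DMSO-only wells set 100% viability, media-only wells 0%; MIPE 4.0 library added by pin tool.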
# [7] = Quantitative High-Throughput drug screen in 47 multiple myeloma cell lines against the NCATS MIPE library collection: NCIH929_DSMZ cell viability assay (AID 1918978); conditions: NCI-H929 myeloma viability, CellTiter-Glo ATP, 48 h; series mostly up to 45.8 µM; also: nearly all actives have a fitted effect of over 35% in size
# Outline: as §3
# [8] = Quantitative High-Throughput drug screen in 47 multiple myeloma cell lines against the NCATS MIPE library collection: KMS12BM_JCRB cell viability assay (AID 1918971); conditions: KMS12BM myeloma viability, CellTiter-Glo ATP, 48 h; series mostly up to 45.8 µM; also: nearly all actives have a fitted effect of over 35% in size
# Outline: as §2
# [9] = Quantitative High-Throughput drug screen in 47 multiple myeloma cell lines against the NCATS MIPE library collection: MMM1_PLB cell viability assay (AID 1918976); conditions: MMM1 myeloma cells viability, CellTiter-Glo, 48 h; series mostly up to 45.8 µM; also: nearly all actives have a fitted effect of over 35% in size
# Outline: as §3
# [10] = Quantitative High-Throughput drug screen in 47 multiple myeloma cell lines against the NCATS MIPE library collection: KMS21BM_JCRB cell viability assay (AID 1918974); conditions: ATP luminescence, 48 h; viability: at 45.8 µM (top of the series) unless noted
# Outline: as §1
# Potency is read from the fitted curve at half-maximal effect.
Structure (SMILES),Potency [1],Potency [2],Potency [3],Potency [4],Potency [5],Potency [6],Potency [7],Potency [8],Potency [9],Potency [10],viability [10]
O=C(O)[C@@H](c1ccc(OCc2ccc3ccccc3n2)cc1)C1CCCC1,inactive,inactive,inactive,inactive,0.0012 µM (active),inactive,inactive,,,,
Cc1cc2c(C(C)C)c(O)c(O)c(C=O)c2c(O)c1-c1c(C)cc2c(C(C)C)c(O)c(O)c(C=O)c2c1O,5.9 µM (active),6.62 µM (active),7.43 µM (active),11.8 µM (active),14.8 µM (active),,9.35 µM (active),,,,
NCCCC(N)(C(=O)O)C(F)F (stereo not given),0.166 µM (active),inactive,inactive,,inactive,,0.0526 µM (active),inactive,0.526 µM (active),,
CCOc1cc(N2CCC(O)CC2)ccc1Nc1ncc2c(n1)N(C)c1ccccc1C(=O)N2C,9.35 µM (active),0.187 µM (active),1.05 µM (active),,4.18 µM (active),,,11.8 µM (active),,526 nM (active),
Nc1nc2[nH]cc(CCc3ccc(C(=O)N[C@@H](CCC(=O)O)C(=O)O)cc3)c2c(=O)[nH]1,inactive,18.7 µM (active),1.32 µM (active),inactive,inactive,,inactive,,,,
Cc1c(CN2CCN(C(=O)C(C)C)CC2)sc2c(N3CCOCC3)nc(-c3cnc(N)nc3)nc12,0.059 µM (active),0.0187 µM (active),0.296 µM (active),0.418 µM (active),0.264 µM (active),0.0372 µM (active),0.0166 µM (active),,,526 nM (active),
COc1ccc(-c2ccc3c(N4CCOCC4)nc(N4C[C@@H](C)O[C@@H](C)C4)nc3n2)cc1CO,0.743 µM (active),0.187 µM (active),2.35 µM (active),0.235 µM (active),2.96 µM (active),1.05 µM (active),0.187 µM (active),0.0833 µM (active),,833 nM (active),
COc1ccc2c3n(c(=NC(=O)c4cccnc4)nc2c1OC)CCN3,5.9 µM (active),11.8 µM (active),,,11.8 µM (active),2.64 µM (active),1.87 µM (active),inactive,4.69 µM (active),,
NCCc1ccc(O)c(O)c1,14.8 µM (active),16.6 µM (active),20.9 µM (active),,,20.9 µM (active),,7.43 µM (active),7.43 µM (active),,
Nc1nc2ccc(OC(F)(F)F)cc2s1,inactive,inactive,inactive,inactive,,,,16.6 µM (active),23.5 µM (active),,
Cc1ccc(NC(=O)c2cccc(C(C)(C)C#N)c2)cc1Nc1ccc2ncn(C)c(=O)c2c1,13.2 µM (active),1.05 µM (active),5.9 µM (active),2.96 µM (active),,,,,,,
Cc1cc(-c2ccc(CC(=O)Nc3ccc(-c4cccnc4)cc3)cc2)ccn1,18.7 µM (active),16.6 µM (active),14.8 µM (active),,,inactive,23.5 µM (active),18.7 µM (active),20.9 µM (active),,
CCn1cc(C(=O)O)c(=O)c2cc(F)c(N3CCNC(C)C3)c(F)c21 (stereo not given),inactive,inactive,inactive,inactive,inactive,inactive,inactive,inactive,,,
Cc1ccccc1C(C(=O)NC1CCCC1)N(C(=O)Cn1cnc2ccccc21)c1cccc(F)c1 (stereo not given),20.9 µM (active),inactive,,,,,18.7 µM (active),14.8 µM (active),,,
Cc1csc(NC(=O)c2sc3nc4c(c(C(F)(F)F)c3c2N)CCC4)n1,1.48 µM (active),inactive,,,inactive,inactive,inactive,16.6 µM (active),,,
CCOC(=O)C1=C[C@]2(CC)CCCN3CCc4c(n1c1ccccc41)[C@@H]32,9.35 µM (active),23.5 µM (active),10.5 µM (active),5.9 µM (active),26.4 µM (active),18.7 µM (active),8.33 µM (active),,14.8 µM (active),,
N=c1nc(N2CCCCC2)cc(N)n1O,26.4 µM (active),inactive,inactive,,,,,,,,
CCc1cncnc1N1CCN(Cc2nc3ccc(C(F)(F)F)cc3[nH]2)CC1,5.26 µM (active),7.43 µM (active),2.09 µM (active),,4.18 µM (active),,,14.8 µM (active),,,
CO[C@@H]1[C@H](N(C)C(=O)c2ccccc2)C[C@H]2O[C@]1(C)n1c3ccccc3c3c4c(c5c6ccccc6n2c5c31)C(=O)NC4,2.35 µM (active),1.32 µM (active),0.935 µM (active),1.05 µM (active),3.72 µM (active),1.32 µM (active),0.935 µM (active),9.35 µM (active),,166 nM (active),
Cn1c(=O)c(F)c(Nc2ccc(I)cc2F)c2c(=O)n(C[C@@H](O)CO)cnc21,13.2 µM (active),1.87 µM (active),18.7 µM (active),0.0118 µM (active),inactive,inactive,,,,,
S=C(NCc1ccc2c(c1)OCO2)N1CCN(c2ncnc3c2oc2ccccc23)CC1,0.303 µM (active),4.29 µM (active),1.52 µM (active),,,,4.81 µM (active),1.91 µM (active),1.21 µM (active),1210 nM (active),
Cn1cnc2c(F)c(Nc3ccc(Br)cc3Cl)c(C(=O)NOCCO)cc21,16.6 µM (active),0.469 µM (active),3.32 µM (active),0.0935 µM (active),7.43 µM (active),,0.105 µM (active),,,105 nM (active),

Structure (SMILES),Potency [1],Potency [2],Potency [3],Potency [4],Potency [5],Potency [6],Potency [7],Potency [8],Potency [9],Potency [10],viability [10]
N[C@@H]1CONC1=O,inactive,inactive,inactive,inactive,inactive,,inactive,inactive,,,
COc1ccc([C@@H]2CC(=O)c3c(O)cc(O[C@@H]4O[C@H](CO[C@@H]5O[C@@H](C)[C@H](O)[C@@H](O)[C@@H]5O)[C@@H](O)[C@H](O)[C@@H]4O)cc3O2)cc1O,inactive,inactive,inactive,,,,inactive,inactive,,,
CCCS(=O)(=O)Nc1ccc(F)c(C(=O)c2c[nH]c3ncc(-c4ccc(Cl)cc4)cc23)c1F,9.35 µM (active),inactive,,,,,,20.9 µM (active),,,
OCCn1cc(-c2cnc3nnn(Cc4ccc5ncccc5c4)c3n2)cn1,14.8 µM (active),inactive,20.9 µM (active),,,,inactive,18.7 µM (active),,,
Cc1cn[nH]c1,0.59 µM (active),0.264 µM (active),0.296 µM (active),0.332 µM (active),,,1.18 µM (active),0.0132 µM (active),,,
NS(=O)(=O)c1cc2c(cc1Cl)NC=NS2(=O)=O,inactive,inactive,inactive,inactive,inactive,inactive,,,,,201% (active)
CC1(C)CNc2cc(NC(=O)c3cccnc3NCc3ccncc3)ccc21,2.09 µM (active),inactive,4.18 µM (active),,,,,,,,
CC(c1cc2ccccc2s1)N(O)C(N)=O (stereo not given),inactive,inactive,inactive,inactive,inactive,inactive,inactive,,,,
CCOc1ccc(Cc2cc([C@@H]3O[C@H](CO)[C@@H](O)[C@H](O)[C@@H]3O)ccc2Cl)cc1,18.7 µM (active),16.6 µM (active),26.4 µM (active),,inactive,,inactive,inactive,,,
O=c1[nH]c(-c2ccc(C(F)(F)F)cc2)nc2c1CSCC2,18.7 µM (active),inactive,inactive,inactive,3.72 µM (active),inactive,18.7 µM (active),,7.43 µM (active),,
CC(C)C[C@H](NC(=O)[C@@H](O)[C@H](N)Cc1ccccc1)C(=O)O,20.9 µM (active),inactive,inactive,11.8 µM (active),23.5 µM (active),20.9 µM (active),20.9 µM (active),23.5 µM (active),20.9 µM (active),,
Cc1[nH]c(=O)c(C#N)cc1-c1ccncc1,9.35 µM (active),1.32 µM (active),,,inactive,,10.5 µM (active),inactive,,,
O=c1[nH]cnc2[nH]ncc12,inactive,inactive,,inactive,,inactive,inactive,,,,
CN(C)C(=O)c1ccc(S(=O)(=O)c2ccc(NC(=O)[C@@](C)(O)C(F)(F)F)c(Cl)c2)cc1,3.72 µM (active),14.8 µM (active),,,,inactive,,,,,
O=C(Nc1cccnc1)N1CCC(Cc2cccc(Oc3ccc(C(F)(F)F)cn3)c2)CC1,9.35 µM (active),16.6 µM (active),16.6 µM (active),,,,,,10.5 µM (active),9350 nM (active),
O=C(C=Cc1ccc(/C=C/C(=O)Nc2ccc(C3=NCCN3)cc2)cc1)Nc1ccc(C2=NCCN2)cc1,inactive,inactive,inactive,inactive,,inactive,inactive,,,,
COc1cc(F)c(F)c(Nc2ccc(I)cc2F)c1NS(=O)(=O)C1(C[C@H](O)CO)CC1,20.9 µM (active),16.6 µM (active),16.6 µM (active),,13.2 µM (active),,18.7 µM (active),,,,
CCn1c(-c2nonc2N)nc2cnc(Oc3cccc(NC(=O)c4ccc(OCCN5CCOCC5)cc4)c3)cc21,2.35 µM (active),8.33 µM (active),5.9 µM (active),,,,9.35 µM (active),,10.5 µM (active),,
O=C(Nc1nc2ccccc2n1CCN1CCOCC1)c1cccc([N+](=O)[O-])c1,inactive,7.43 µM (active),,,29.6 µM (active),,,,,,
CC(C=CC1=C(C)CCCC1(C)C)=CC=CC(C)=CC(=O)O,16.6 µM (active) and 18.7 µM (active),3.72 µM (active),,,inactive,,18.7 µM (active) and 6.62 µM (active),,,,
CC(C)(N)C(=O)N[C@H](COCc1ccccc1)C(=O)N1CCC2(CC1)CN(S(C)(=O)=O)c1ccccc12,16.6 µM (active),5.26 µM (active),inactive,,0.0264 µM (active),,,,23.5 µM (active),,
Clc1cccc(Cl)c1NC1=NCCN1,inactive,inactive,inactive,inactive,,inactive,inactive,,,,
